Results on 19 compounds are retold here after PubChem BioAssay (NCATS).

In assay [1] the test system is HaCat. The experiment in a line: Cytotoxic Profiling of Annotated Libraries Using Quantitative High-Throughput Screening (AID 1296008). Also: nearly all actives have a fitted effect of over 60% in size. Also: potency is read from the fitted curve at half-maximal effect. As to max response: % is scaled to controls: 0 for no effect and ±100 for the full control effect. Conditions: Five cell lines viability, CellTiter-Glo ATP luminescence, 48-72 h; max response: hits give low values. A digest of the protocol:
(§1)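 Cytotoxicity was measured as CellTiter-Glo ATP luminescence, read after 10 min at room temperature. Compound treatment of the cells lasted 48 or 72 hr at 37 degrees Celsius in a qHTS format.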
On the technique in general: ATP-based viability assays read luminescence as a measure of living cells.

In the next assay the test system is KB-3-1. The description is as above. Conditions: Five cell lines viability, CellTiter-Glo ATP luminescence, 48-72 h; max response: hits give low values. A digest of the protocol:
as §1

In the next assay the test system is MCC-13. The experiment in a line: qHTS assay to identify novel small-molecules to repurpose for Merkel cell carcinoma treatment (AID 1296009). Also: nearly all actives have a fitted effect of over 60% in size. Also: potency is read from the fitted curve at half-maximal effect. Conditions: MCC and control cell lines, CellTiter-Glo viability, 72 h; series mostly up to 46 µM. A digest of the protocol: (§2)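 Cell viability, measured as CellTiter-Glo luminescence, was normalized between DMSO and no-cell wells. The cells had been exposed to 8- or 11-point compound dilutions for 72 hr at 37 degree celsius.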
(Quantitative high-throughput screening tests each substance at several concentrations.)

For another assay, the system named is MCC-26. Described as above. Conditions: MCC and control cell lines, CellTiter-Glo viability, 72 h; series mostly up to 46 µM. A digest of the protocol: as §2
In the next assay the test system is MKL-1. The description is as above. Conditions: MCC and control cell lines, CellTiter-Glo viability, 72 h; series mostly up to 46 µM. A digest of the protocol:
as §2

A further assay deals with MKL-2. The description is as above. Conditions: MCC and control cell lines, CellTiter-Glo viability, 72 h; series mostly up to 46 µM. A digest of the protocol:
as §2

The next assay relates to UISO. The description is as above. Conditions: MCC and control cell lines, CellTiter-Glo viability, 72 h; series mostly up to 46 µM. A digest of the protocol: as §2
For a further assay, the system named is WaGa. The description is as above. To be noted: MCC and control cell lines, CellTiter-Glo viability, 72 h; series mostly up to 46 µM. A digest of the protocol:
as §2

Assay [2] concerns NIH3T3. Put plainly: Cytotoxic Profiling of Annotated Libraries Using Quantitative High-Throughput Screening (AID 1296008). Also: nearly all actives have a fitted effect of over 60% in size. Also: potency is read from the fitted curve at half-maximal effect. As to max response: % is scaled to controls: 0 for no effect and ±100 for the full control effect. To be noted: Five cell lines viability, CellTiter-Glo ATP luminescence, 48-72 h; max response: hits give low values. A digest of the protocol: as §1
In assay [3] the test system is HACAT. The experiment in a line: qHTS assay to identify novel small-molecules to repurpose for Merkel cell carcinoma treatment (AID 1296009). Also: nearly all actives have a fitted effect of over 60% in size. Also: potency is read from the fitted curve at half-maximal effect. To be noted: MCC and control cell lines, CellTiter-Glo viability, 72 h; at 44.8 µM (top of the series) unless noted. A digest of the protocol: as §2
Assay [4] has as its system NIH3T3. The description is as above. To be noted: MCC and control cell lines, CellTiter-Glo viability, 72 h; series mostly up to 44.8 µM. A digest of the protocol: as §2
Another assay relates to HEK293. Put plainly: Cytotoxic Profiling of Annotated Libraries Using Quantitative High-Throughput Screening (AID 1296008). Also: nearly all actives have a fitted effect of over 60% in size. Also: potency is read from the fitted curve at half-maximal effect. As to max response: % is scaled to controls: 0 for no effect and ±100 for the full control effect. To be noted: Five cell lines viability, CellTiter-Glo ATP luminescence, 48-72 h; max response: hits give low values. A digest of the protocol: as §1
A further assay relates to W2. Put plainly: qHTS profiling for inhibitors of Plasmodium falciparum proliferation (AID 504749). To be noted: P. falciparum in erythrocytes, SYBR Green DNA, 72 h; series mostly up to 28.7 µM. A digest of the protocol:
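SYBR Green fluorescence of parasite DNA, read after lysis and overnight dark incubation, measured growth over 72 h in erythrocyte culture at 0.3% parasitemia and 2.5% hematocrit. Data normalised to DMSO and 0.29 uM artemisinin, with plate-drift correction.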

The subject of the next assay is CAOV3. The experiment in a line: Primary qHTS to identify gynecologic anti-cancer compounds using libraries of approved drugs and bioactive compounds (AID 1345084). Also: % is scaled to controls: 0 for no effect and ±100 for the full control effect; nearly all actives have a fitted effect of over 55% in size. Conditions: Gynecologic cancer cell panel viability, ATPlite luminescence, 48 h; series mostly up to 57.5 µM. A digest of the protocol:
(§3)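 Five-point cytotoxicity, 48 h drug exposure at 37 C, 5% CO2, on cells seeded 16 h beforehand. ATP content read by ATPlite luminescence.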

The subject of a further assay is Es-2. The description is as above. Conditions: Gynecologic cancer cell panel viability, ATPlite luminescence, 48 h; series mostly up to 57.5 µM. A digest of the protocol:
as §3

The subject of the next assay is HeLa. The description is as above. To be noted: Gynecologic cancer cell panel viability, ATPlite luminescence, 48 h; series mostly up to 57.5 µM. A digest of the protocol: as §3
In the next assay the test system is HEK293T. The experiment in a line: qHTS assay to identify novel small-molecules to repurpose for Merkel cell carcinoma treatment (AID 1296009). Also: nearly all actives have a fitted effect of over 60% in size. Also: potency is read from the fitted curve at half-maximal effect. To be noted: MCC and control cell lines, CellTiter-Glo viability, 72 h; at 44.8 µM (top of the series) unless noted. A digest of the protocol: as §2
The test system of another assay is C33A. The experiment in a line: Primary qHTS to identify gynecologic anti-cancer compounds using libraries of approved drugs and bioactive compounds (AID 1345084). Also: % is scaled to controls: 0 for no effect and ±100 for the full control effect; nearly all actives have a fitted effect of over 55% in size. Conditions: Gynecologic cancer cell panel viability, ATPlite luminescence, 48 h; series mostly up to 57.5 µM. A digest of the protocol: as §3
The subject of another assay is CASKI. The description is as above. Conditions: Gynecologic cancer cell panel viability, ATPlite luminescence, 48 h; series mostly up to 57.5 µM. A digest of the protocol: as §3

Inconclusive results are not listed. Values without a mark were called inactive. Activity calls are given as the source filed them. Calls follow the shape of the dose curve; as a rule, active = well fitted curve in the direction sought with a large enough effect; inconclusive = small, poorly fitted or top-dose-only effect, or another doubt; inactive = no such curve, though single readings can be large; an effect the other way counts as inactive or inconclusive.

For the compound `NC(=O)c1nnn(Cc2cc(Cl)c(C(=O)c3ccc(Cl)cc3)c(Cl)c2)c1N`, the max response was -5.54% with HaCat [1] and -25.7% in the assay with KB-3-1. Moreover, the Potency entry in the assay with MCC-13, in the assay on MCC-26, in the assay with MKL-1, in the assay with MKL-2, in the assay on UISO and with WaGa was “inactive” each time.
Turning to `CON(C)C(=O)N1N=C(c2cc(F)ccc2F)S[C@]1(CCCN)c1ccccc1`, the max response in the assay on HaCat [1] was -26.8%; in the assay on NIH3T3 [2], -18.9%. The Potency in the assay with KB-3-1 was 0.0008 µM (active); in the assay with MCC-13, 0.0093 µM (active). In addition, the Potency result in the assay with MKL-1, in the assay with MKL-2, with UISO and in the assay with WaGa was “inactive” each time.
For `COc1ccc(-c2oc3c(CC=C(C)C)c(O)cc(O)c3c(=O)c2O)cc1`, the result in the assay with HaCat [1], with NIH3T3 [2] and in the assay with HACAT [3] was inactive. Moreover, the max response with KB-3-1 is 6.49%. Further, the Potency entry with MCC-13, with MCC-26, with MKL-1, with MKL-2, with NIH3T3 [4] and in the assay on UISO was “inactive” in each case. Further, in the assay on WaGa, the Potency result was “inactive”.
For `COc1cc2c(cc1Cc1cccc(Cl)c1F)c(=O)c(C(=O)O)cn2[C@H](CO)C(C)C`, the max response with HaCat [1] was -24.6%. Further, the Potency entry in the assay on MCC-26 was “inactive”. In the assay with MKL-2, the Potency was 18.7 µM (active).
With `Cc1nn(Cc2ccccc2Cl)c(C)c1CN(C)CC(O)COc1ccc(Cl)cc1` (stereo unspecified), the Potency in the assay with HEK293 was 18.7 µM (active). For the same compound, the Potency entry in the assay with MCC-13, with MCC-26, with MKL-1 and in the assay with WaGa was “inactive” throughout.
As for `CC(C)c1c(C(=O)Nc2ccccc2)c(-c2ccccc2)c(-c2ccc(F)cc2)n1CC[C@H](O)C[C@@H](O)CC(=O)O`, the Potency in the assay on HaCat [1] is 20.9 µM (active); with MKL-1, 18.7 µM (active); with MKL-2, 10.5 µM (active); in the assay with UISO it was 14.8 µM (active); in the assay with WaGa it was 23.5 µM (active). In addition, the max response with NIH3T3 [2] is -10.9%. Moreover, the Potency result in the assay with MCC-13 and with MCC-26 was “inactive” throughout.
`CC1(C)OC2CC3C4CC(F)C5=CC(=O)C=CC5(C)C4C(O)CC3(C)[C@]2(C(=O)CO)O1` (stereo partly specified): the Potency result in the assay with MCC-13, with MCC-26, in the assay on MKL-1, in the assay on MKL-2, in the assay on UISO and in the assay on WaGa was “inactive” in each case.
Turning to `COc1c(C)c2c(c(O)c1CC=C(C)CCC(=O)O)C(=O)OC2`, in the assay with HaCat [1], the max response was -8.02%. The Potency in the assay on NIH3T3 [2] is 3.72 µM (active); with MKL-1, 4.69 µM (active); with MKL-2 it was 2.09 µM (active); in the assay with UISO it was 9.35 µM (active); in the assay on WaGa, 3.32 µM (active).
Regarding `Fc1ccc(C(c2ccc(F)cc2)N2CCN(CC=Cc3ccccc3)CC2)cc1`, the Potency with W2 is 8.49 µM (active). Moreover, the Potency entry in the assay with MCC-13, in the assay with MCC-26, with MKL-1, in the assay with MKL-2, in the assay on UISO and in the assay with WaGa was “inactive” in each case.
Consider `O=C1CN2Cc3c(ccc(Cl)c3Cl)N=C2N1`, for which the max response in the assay with HaCat [1] was -28.5%. The Potency entry with MCC-13, in the assay with MKL-1, in the assay on MKL-2, in the assay on UISO and with WaGa was “inactive” each time.
On to `O=C(C=Cc1ccc(O)cc1)c1ccc(O)cc1O`, for which the compound was classed as inactive in the assay on HaCat [1] and in the assay on HACAT [3]. Besides, the max response with NIH3T3 [2] is -8.95%. Moreover, the Potency result in the assay on MCC-13, in the assay with MCC-26, in the assay with MKL-1 and with WaGa was “inactive” throughout.
Regarding `O=C(Nc1cccc(Cl)c1)Nc1ncc(CCNc2ncnc3ccsc23)s1`, the Potency with HaCat [1] was 2.09 µM (active); in the assay on MKL-1, 0.296 µM (active). Also, the Potency result in the assay on MKL-2 and with UISO was “inactive” in each case.
Take `CNC(=O)[C@H](Cc1ccccc1)NC(=O)[C@H](CC(C)C)[C@H](CSc1cccs1)C(=O)NO`: the Potency in the assay with HaCat [1] is 13.2 µM (active). Moreover, the max response in the assay with KB-3-1 is 2.61%; in the assay with NIH3T3 [2], 0.205%. Besides, the Potency result in the assay on MCC-13, in the assay with MCC-26, in the assay on MKL-1, in the assay with MKL-2 and in the assay on UISO was “inactive” throughout.
Turning to `CN1C(=O)C[C@H](C(=O)N[C@@H](Cc2cnc[nH]2)C(=O)N2CCC[C@@H]2C(N)=O)NC1=O`, the max response in the assay on HaCat [1] was -3.47%. The call in the assay on KB-3-1 and with NIH3T3 [2] was inactive. Moreover, the Potency result in the assay with MCC-13, in the assay on MCC-26 and in the assay on NIH3T3 [4] was “inactive” in each case. In addition, the figures for the Potency in the assay on MKL-2 and in the assay with WaGa were 6.62 µM (active) and 20.9 µM (active), respectively.
On to `Cc1ccc(NC(=O)c2cccc(N(C)C)c2)cc1NC(=O)c1ccc(O)cc1`, for which the outcome in the assay on HaCat [1] and in the assay with HACAT [3] was inactive. Also, the values for the max response in the assay on KB-3-1 and in the assay with NIH3T3 [2] were 5.76% and 3.99%, respectively. The Potency entry in the assay with MCC-13 is “inactive”. Besides, the Potency with MKL-1 is 8.33 µM (active); in the assay with MKL-2, 2.96 µM (active); in the assay on WaGa it was 8.33 µM (active).
As to `Cc1ccccc1C(=O)c1ccc(Nc2ccc(Br)cc2N)cc1Cl`, the results for the max response with HaCat [1] and with NIH3T3 [2] were -2.01% and -21.7%, respectively. The Potency result in the assay on MCC-13, with MCC-26, with MKL-1, with CAOV3, with Es-2 and in the assay with HeLa was “inactive” each time.
As for `Clc1ccc(COC(Cn2ccnc2)c2ccc(Cl)cc2Cl)c(Cl)c1` (stereo unspecified), the Potency in the assay with W2 is 2.28 µM (active). For the same compound, the Potency result in the assay on MCC-13, with MCC-26, in the assay on MKL-1 and in the assay with MKL-2 was “inactive” throughout.
Take `C[C@@H]1[C@H](C)CC[C@]2(C(=O)O)CC[C@]3(C)C(=CC[C@@H]4[C@@]5(C)CC[C@H](O)C(C)(C)[C@H]5CC[C@]43C)[C@@H]12`: the outcome in the assay on HACAT [3] and with HEK293T was “inactive [at 92 µM]” throughout. The Potency entry with MCC-13, in the assay on MCC-26, in the assay on MKL-2 and with NIH3T3 [4] was “inactive” in each case.
`Cc1ccc2c(c1)C(=O)[C@]1(O)CCN(c3ccccc3)C1=N2`: the Potency result with MCC-13, in the assay with MCC-26, with MKL-2, with UISO, in the assay with C33A and in the assay with CAOV3 was “inactive” in each case. Further, the Potency result with CASKI, in the assay with Es-2 and in the assay with HeLa was “inactive” throughout.
